# In the supplement of paper PMC10849652:
# Of roughly 7,900 targets only a part is listed; those with a hit were picked by preference. About 0.6% of all pairs of compound and target were hits. Unmarked numbers belong to inactive results.
# Compound: Cn1cc(-c2ccc3c(c2)CCN3C(=O)Cc2cccc(C(F)(F)F)c2)c2c(N)ncnc21
# Assay: log2 fold change, soluble protein after heating vs DMSO (PISA); higher = thermal stabilisation; K562 cells, 10 uM, 30 min; active = over 0.2 and 3.5 SD of the protein, either way, in both replicates (recomputed)
# In short: (§1)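 K562 cells (2×10^6 cells/mL) were treated with 10 μM compound for 30 min, and aliquots were heated for 3 min over 48°C-58°C. Pooled aliquots were extracted in PBS with 0.5% NP-40 at 4°C, and the supernatant after 21,000xg for 90 min was measured by TMTpro 16plex LC-MS/MS with channel sums equalised. Reported thermal stability, relative to control samples and from duplicates, is a log2 fold change.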
# Sequence of UniProt Q99986 (Q99986 whole entry, looked up): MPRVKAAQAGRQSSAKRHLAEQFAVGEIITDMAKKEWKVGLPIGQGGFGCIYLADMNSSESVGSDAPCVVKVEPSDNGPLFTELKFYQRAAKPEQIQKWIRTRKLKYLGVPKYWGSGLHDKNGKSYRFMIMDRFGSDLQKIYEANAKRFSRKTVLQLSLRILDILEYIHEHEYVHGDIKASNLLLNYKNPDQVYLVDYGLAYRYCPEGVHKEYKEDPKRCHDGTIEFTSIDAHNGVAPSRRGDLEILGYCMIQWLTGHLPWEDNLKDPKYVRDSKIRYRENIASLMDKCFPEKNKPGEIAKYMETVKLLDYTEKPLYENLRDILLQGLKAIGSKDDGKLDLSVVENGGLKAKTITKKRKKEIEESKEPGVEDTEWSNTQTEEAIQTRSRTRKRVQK
# Sequence of UniProt Q01081 (Q01081 whole entry, looked up): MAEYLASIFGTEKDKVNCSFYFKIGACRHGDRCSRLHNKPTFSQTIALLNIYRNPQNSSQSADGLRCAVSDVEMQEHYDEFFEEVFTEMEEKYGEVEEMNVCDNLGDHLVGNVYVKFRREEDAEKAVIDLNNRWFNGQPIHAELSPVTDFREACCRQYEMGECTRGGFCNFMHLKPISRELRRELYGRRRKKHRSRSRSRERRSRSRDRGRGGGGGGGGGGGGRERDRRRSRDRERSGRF
# Sequence of UniProt Q9BZI7 (Q9BZI7 whole entry, looked up): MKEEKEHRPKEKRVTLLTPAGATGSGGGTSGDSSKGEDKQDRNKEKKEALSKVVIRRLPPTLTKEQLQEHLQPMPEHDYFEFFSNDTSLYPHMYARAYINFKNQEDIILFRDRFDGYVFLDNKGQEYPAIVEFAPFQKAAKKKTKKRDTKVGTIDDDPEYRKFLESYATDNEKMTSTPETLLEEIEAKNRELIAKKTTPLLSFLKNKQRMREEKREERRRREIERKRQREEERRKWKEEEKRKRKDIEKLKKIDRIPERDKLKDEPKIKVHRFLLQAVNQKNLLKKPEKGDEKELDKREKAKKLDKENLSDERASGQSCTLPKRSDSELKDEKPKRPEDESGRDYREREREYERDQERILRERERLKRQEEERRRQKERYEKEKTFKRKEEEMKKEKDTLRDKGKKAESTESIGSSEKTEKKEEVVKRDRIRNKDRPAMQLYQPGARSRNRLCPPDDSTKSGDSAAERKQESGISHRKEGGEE
# Sequence of UniProt Q16763 (Q16763 whole entry, looked up): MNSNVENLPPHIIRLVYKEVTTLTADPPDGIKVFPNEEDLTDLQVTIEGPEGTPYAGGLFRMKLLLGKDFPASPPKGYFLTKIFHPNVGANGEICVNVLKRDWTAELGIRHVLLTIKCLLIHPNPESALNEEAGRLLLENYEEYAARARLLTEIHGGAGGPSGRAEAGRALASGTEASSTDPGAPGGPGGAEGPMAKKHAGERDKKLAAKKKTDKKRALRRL
# Sequence of UniProt Q5VIR6 (Q5VIR6 whole entry, looked up): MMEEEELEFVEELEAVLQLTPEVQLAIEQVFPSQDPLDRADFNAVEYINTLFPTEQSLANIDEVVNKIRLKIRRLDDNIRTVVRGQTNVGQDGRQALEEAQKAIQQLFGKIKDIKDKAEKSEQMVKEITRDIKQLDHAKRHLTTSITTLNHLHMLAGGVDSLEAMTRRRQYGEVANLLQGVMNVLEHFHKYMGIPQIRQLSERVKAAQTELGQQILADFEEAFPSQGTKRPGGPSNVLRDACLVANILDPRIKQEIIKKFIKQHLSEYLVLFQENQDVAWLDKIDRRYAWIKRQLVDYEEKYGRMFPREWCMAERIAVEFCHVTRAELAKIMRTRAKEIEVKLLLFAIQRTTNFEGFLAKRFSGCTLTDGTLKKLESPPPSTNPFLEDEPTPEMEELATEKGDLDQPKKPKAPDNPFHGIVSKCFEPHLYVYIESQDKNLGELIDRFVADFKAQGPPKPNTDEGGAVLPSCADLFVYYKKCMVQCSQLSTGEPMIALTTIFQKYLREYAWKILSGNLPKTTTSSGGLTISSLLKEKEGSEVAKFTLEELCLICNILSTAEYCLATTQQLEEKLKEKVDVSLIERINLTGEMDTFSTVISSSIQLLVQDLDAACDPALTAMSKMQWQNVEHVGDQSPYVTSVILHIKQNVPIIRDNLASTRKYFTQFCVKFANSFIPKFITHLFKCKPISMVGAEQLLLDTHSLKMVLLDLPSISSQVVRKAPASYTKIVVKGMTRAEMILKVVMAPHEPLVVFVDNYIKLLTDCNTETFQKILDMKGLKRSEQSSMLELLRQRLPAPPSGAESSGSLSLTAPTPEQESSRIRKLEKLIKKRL
# Sequence of UniProt Q9P0T7 (Q9P0T7 whole entry, looked up): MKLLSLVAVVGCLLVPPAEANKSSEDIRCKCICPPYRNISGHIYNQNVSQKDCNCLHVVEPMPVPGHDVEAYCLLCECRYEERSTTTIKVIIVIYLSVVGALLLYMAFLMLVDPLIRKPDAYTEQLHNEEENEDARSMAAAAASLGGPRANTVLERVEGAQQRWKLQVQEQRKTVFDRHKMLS
# Sequence of UniProt P13010 (P13010 whole entry, looked up): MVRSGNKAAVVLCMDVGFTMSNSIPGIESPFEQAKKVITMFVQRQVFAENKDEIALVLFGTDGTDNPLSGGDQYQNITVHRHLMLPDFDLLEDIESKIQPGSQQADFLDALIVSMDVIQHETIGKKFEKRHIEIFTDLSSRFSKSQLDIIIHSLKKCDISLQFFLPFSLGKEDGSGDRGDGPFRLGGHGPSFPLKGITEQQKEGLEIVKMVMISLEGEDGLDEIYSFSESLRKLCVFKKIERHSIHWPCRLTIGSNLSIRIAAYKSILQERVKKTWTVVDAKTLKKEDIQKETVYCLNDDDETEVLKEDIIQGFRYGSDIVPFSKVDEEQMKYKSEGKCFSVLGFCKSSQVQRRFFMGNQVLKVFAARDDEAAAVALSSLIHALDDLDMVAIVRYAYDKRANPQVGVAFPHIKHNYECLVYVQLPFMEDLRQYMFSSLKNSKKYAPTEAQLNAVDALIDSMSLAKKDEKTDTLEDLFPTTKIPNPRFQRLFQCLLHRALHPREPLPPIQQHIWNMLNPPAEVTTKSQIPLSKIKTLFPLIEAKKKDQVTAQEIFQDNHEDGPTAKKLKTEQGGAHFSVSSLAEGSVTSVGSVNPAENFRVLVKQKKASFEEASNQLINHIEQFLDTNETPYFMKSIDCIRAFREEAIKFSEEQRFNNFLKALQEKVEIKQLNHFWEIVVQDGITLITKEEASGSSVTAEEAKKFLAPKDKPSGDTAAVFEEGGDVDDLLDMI
# Sequence of UniProt Q8TBZ6 (Q8TBZ6 whole entry, looked up): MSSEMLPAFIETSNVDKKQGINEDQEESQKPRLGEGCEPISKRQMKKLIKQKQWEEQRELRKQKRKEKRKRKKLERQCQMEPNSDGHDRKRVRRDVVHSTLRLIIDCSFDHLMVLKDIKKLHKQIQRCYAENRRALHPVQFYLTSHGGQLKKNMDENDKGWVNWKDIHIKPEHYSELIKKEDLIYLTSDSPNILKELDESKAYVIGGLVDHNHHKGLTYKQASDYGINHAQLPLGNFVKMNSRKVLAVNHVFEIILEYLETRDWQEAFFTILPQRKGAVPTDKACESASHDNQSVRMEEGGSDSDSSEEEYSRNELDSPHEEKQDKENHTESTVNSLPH
# Sequence of UniProt Q99816 (Q99816 whole entry, looked up): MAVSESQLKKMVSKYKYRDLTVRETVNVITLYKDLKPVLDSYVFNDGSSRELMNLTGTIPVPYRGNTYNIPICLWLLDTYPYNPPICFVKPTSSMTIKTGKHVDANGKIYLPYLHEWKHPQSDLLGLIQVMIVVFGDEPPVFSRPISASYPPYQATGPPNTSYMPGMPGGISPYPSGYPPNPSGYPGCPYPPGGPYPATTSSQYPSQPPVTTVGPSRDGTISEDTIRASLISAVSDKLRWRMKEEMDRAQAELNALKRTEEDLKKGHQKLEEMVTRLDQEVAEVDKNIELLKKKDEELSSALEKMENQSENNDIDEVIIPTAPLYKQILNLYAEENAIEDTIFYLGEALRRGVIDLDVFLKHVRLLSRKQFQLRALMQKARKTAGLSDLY
# Sequence of UniProt Q5R3I4 (Q5R3I4 whole entry, looked up): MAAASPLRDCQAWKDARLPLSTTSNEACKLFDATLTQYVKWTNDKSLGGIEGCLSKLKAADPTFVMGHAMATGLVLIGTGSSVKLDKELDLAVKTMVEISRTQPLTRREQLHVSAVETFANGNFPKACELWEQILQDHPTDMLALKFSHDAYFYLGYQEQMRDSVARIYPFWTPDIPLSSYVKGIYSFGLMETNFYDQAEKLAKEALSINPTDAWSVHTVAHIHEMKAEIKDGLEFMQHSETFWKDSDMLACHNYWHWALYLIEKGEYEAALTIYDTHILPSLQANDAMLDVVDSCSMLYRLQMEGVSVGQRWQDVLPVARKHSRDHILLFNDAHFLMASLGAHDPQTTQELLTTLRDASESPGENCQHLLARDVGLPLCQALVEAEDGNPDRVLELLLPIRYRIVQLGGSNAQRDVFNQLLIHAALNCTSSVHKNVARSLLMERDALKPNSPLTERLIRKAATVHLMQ
# Sequence of UniProt Q9UGM6 (Q9UGM6 whole entry, looked up): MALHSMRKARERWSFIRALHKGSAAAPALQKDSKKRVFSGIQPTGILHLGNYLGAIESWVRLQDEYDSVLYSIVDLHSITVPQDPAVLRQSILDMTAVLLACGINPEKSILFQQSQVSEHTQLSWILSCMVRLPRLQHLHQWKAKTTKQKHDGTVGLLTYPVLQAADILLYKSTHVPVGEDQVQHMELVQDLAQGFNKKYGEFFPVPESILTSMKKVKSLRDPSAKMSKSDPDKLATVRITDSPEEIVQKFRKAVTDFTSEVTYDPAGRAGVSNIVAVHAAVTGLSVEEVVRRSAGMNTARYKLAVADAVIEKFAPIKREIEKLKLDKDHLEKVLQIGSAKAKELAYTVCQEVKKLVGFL
# Sequence of UniProt Q9UL33 (Q9UL33 whole entry, looked up): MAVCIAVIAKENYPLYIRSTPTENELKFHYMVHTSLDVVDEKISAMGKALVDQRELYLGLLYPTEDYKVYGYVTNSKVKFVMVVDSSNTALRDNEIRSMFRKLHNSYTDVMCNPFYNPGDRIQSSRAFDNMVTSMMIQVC
# Sequence of UniProt Q8N4H5 (Q8N4H5 whole entry, looked up): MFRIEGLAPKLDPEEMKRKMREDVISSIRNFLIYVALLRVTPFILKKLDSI
row,Target,log2 fold change
1,VRK1 (UniProt Q99986),0.057
2,UBE2S (UniProt Q16763),-0.002
3,XRCC5 (UniProt P13010),0.105
4,TMEM9 (UniProt Q9P0T7),0.057
5,TRMT10A (UniProt Q8TBZ6),0.104
6,TNPO1 (UniProt Q92973),-0.034
7,WARS2 (UniProt Q9UGM6),0.022
8,VPS53 isoform 4 (UniProt Q5VIR6),-0.035
9,TSG101 (UniProt Q99816),0.033
10,U2AF1 isoform 2 (UniProt Q01081),0.01
11,UPF3B (UniProt Q9BZI7),-0.225
12,VPS50 (UniProt Q96JG6),-0.019
13,TTC38 (UniProt Q5R3I4),0.071

# Compound: Cn1cc(-c2ccc3nnc(C(F)(F)c4ccc5ncccc5c4)n3n2)cn1
# Assay: as above
# In short: as §1
row,Target,log2 fold change
1,TRAPPC2L (UniProt Q9UL33),-0.111
2,UGDH (UniProt O60701),0.09
3,WDR7 (UniProt Q9Y4E6),-0.084
4,TOMM5 isoform 2 (UniProt Q8N4H5),0.217
5,USP7 (UniProt Q93009),0.153
6,TYW1 (UniProt Q9NV66),-0.085
7,UBR2 (UniProt Q8IWV8),0.058
8,TMEM161A (UniProt Q9NX61),-0.025
9,XPNPEP1 isoform 3 (UniProt Q9NQW7),0.039
10,XRCC6 (UniProt P12956),0.018
11,TNPO2 (UniProt O14787),-0.011
12,TRMT10C (UniProt Q7L0Y3),0.038
13,UHRF1BP1L (UniProt A0JNW5),0.038
14,TUBA4A (UniProt P68366),0.051
15,USP3 (UniProt Q9Y6I4),-0.023
16,WBP4 (UniProt O75554),0.047
17,VTA1 (UniProt Q9NP79),0
18,UBE3D (UniProt Q7Z6J8),0.013

row,Target,log2 fold change
1,VPS16 (UniProt Q9H269),0.04
2,TXNRD1 (UniProt Q16881),0.021
3,TMEM177 (UniProt Q53S58),0.016
4,WDCP (UniProt Q9H6R7),-0.001
5,TMEM223 (UniProt A0PJW6),0.038
6,VRK1 (UniProt Q99986),0.028
7,UBE2S (UniProt Q16763),-0.037
8,XRCC5 (UniProt P13010),0.123
9,TMEM9 (UniProt Q9P0T7),-0.007
10,TRMT10A (UniProt Q8TBZ6),0.008
11,TNPO1 (UniProt Q92973),0.009
12,WARS2 (UniProt Q9UGM6),-0.056
13,VPS53 isoform 4 (UniProt Q5VIR6),-0.027
14,TSG101 (UniProt Q99816),-0.024
15,U2AF1 isoform 2 (UniProt Q01081),-0.06
16,UPF3B (UniProt Q9BZI7),-0.24
17,VPS50 (UniProt Q96JG6),-0.035
18,TTC38 (UniProt Q5R3I4),-0.021

# Compound: Cn1cncc1[C@@](N)(c1ccc(Cl)cc1)c1ccc2c(c1)c(-c1cccc(Cl)c1)cc(=O)n2C [tipifarnib]
# Assay: as above
# In short: as §1
row,Target,log2 fold change
1,TRAPPC2L (UniProt Q9UL33),-0.111
2,UGDH (UniProt O60701),-0.034
3,WDR7 (UniProt Q9Y4E6),0.058
4,TOMM5 isoform 2 (UniProt Q8N4H5),0.107
5,USP7 (UniProt Q93009),-0.139
6,TYW1 (UniProt Q9NV66),-0.041
7,UBR2 (UniProt Q8IWV8),-0.095
8,TMEM161A (UniProt Q9NX61),-0.165
9,XPNPEP1 isoform 3 (UniProt Q9NQW7),-0.033
10,XRCC6 (UniProt P12956),-0.104
11,TNPO2 (UniProt O14787),-0.011
12,TRMT10C (UniProt Q7L0Y3),-0.037
13,UHRF1BP1L (UniProt A0JNW5),-0.065
14,TUBA4A (UniProt P68366),-0.073
15,USP3 (UniProt Q9Y6I4),-0.226
16,WBP4 (UniProt O75554),0.023
17,VTA1 (UniProt Q9NP79),-0.109
18,UBE3D (UniProt Q7Z6J8),-0.049

row,Target,log2 fold change
1,VPS16 (UniProt Q9H269),-0.078
2,TXNRD1 (UniProt Q16881),-0.107
3,TMEM177 (UniProt Q53S58),0.004
4,WDCP (UniProt Q9H6R7),-0.029
5,TMEM223 (UniProt A0PJW6),0.013
6,VRK1 (UniProt Q99986),-0.041
7,UBE2S (UniProt Q16763),-0.072
8,XRCC5 (UniProt P13010),-0.082
9,TMEM9 (UniProt Q9P0T7),-0.068
10,TRMT10A (UniProt Q8TBZ6),-0.022
11,TNPO1 (UniProt Q92973),-0.026
12,WARS2 (UniProt Q9UGM6),-0.046
13,VPS53 isoform 4 (UniProt Q5VIR6),-0.061
14,TSG101 (UniProt Q99816),-0.033
15,U2AF1 isoform 2 (UniProt Q01081),0.034
16,UPF3B (UniProt Q9BZI7),0.106
17,VPS50 (UniProt Q96JG6),-0.066
18,TTC38 (UniProt Q5R3I4),0.05
